Inconclusive results are not listed. Calls of active or inactive are those of the source. Unless noted, the call rests on the fitted dose curve; in most records, active means well fitted curve in the direction sought with a large enough effect; inconclusive means small, poorly fitted or top-dose-only effect, or another doubt; inactive means no such curve, though single readings can be large; an effect the other way counts as inactive or inconclusive.
Tests used:
[1] = Cellular Toxicity (caspase-3) N2a (AID 665);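 further: compound exposure lasted 16 h at 37 °C before readout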
Method in brief: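 Luminescent Caspase-Glo 3/7 readout in N2a mouse neuroblastoma cells after 16 h compound exposure at 37 °C. Signal scaled to DMSO (basal) and 10 uM staurosporine (100%). Concentration-response fitted with Hill equation for AC50.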

[2] = Cellular Toxicity (caspase-3) NIH 3T3 (AID 666)
Method in brief: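 NIH 3T3, 1000 cells/well, 5 hr settle then 16 hr compound at 37°C; Caspase-Glo 3/7, 20 min RT, luminescence. DMSO = basal, 100 uM tamoxifen = 100%. Hill-equation AC50, qHTS.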

[3] = Cellular Toxicity (caspase-3) Renal Proximal Tubule (AID 667);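 further: cells exposed to compound for 16 hours at 37 °C before detection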
Method in brief: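 Caspase-Glo 3/7 read-out, rat primary kidney proximal tubule cells. Compound exposure 16 h, 37 °C; detection after 1 h at RT. Activity scaled to DMSO and 10 uM staurosporine.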

[4] = Cell Viability - LYMP2-001 (AID 921);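 further: series mostly up to about 92 µM; cells exposed to compound for 24 h at 37 °C; nearly all actives have a fitted effect of over 70% in size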
Method in brief: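 A lymphoblastoid cell line of human origin was treated with library compounds across a concentration series for 24 hours, and viable cell number was estimated from ATP-driven luciferase light output. Hill modeling gave AC50.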

[5] = MultiTox-Fluor Cytotoxicity Assay - LYMP1-001 - Dead Cells (AID 946)
Method in brief: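 LYMP1-001 lymphoblastoid cells (2500/well) treated 16 h at 37 C. Dead-cell protease cleavage of bis-AAF-R110 read at Ex/Em 485/520. Normalized to DMSO and 15 uM tetraoctylammonium bromide; AC50 from Hill fits.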

[6] = MultiTox-Fluor Cytotoxicity Assay - LYMP1-001 - Live Cells (AID 947)
[7] = Cell Viability - LYMP1-002 - Assay at 16 hr (AID 948)
Method in brief: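 In this qHTS, lymphoblastoid LYMP1-002 cells (human) receive compounds for 16 hr at 37 C. Viability is taken from CellTiter-Glo ATP luminescence, and AC50 derives from standard Hill fits.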

[8] = MultiTox-Fluor Cytotoxicity Assay - LYMP1-002 - Live Cells (AID 955);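 further: cells exposed to compound for 16 hours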
Method in brief: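 LYMP1-002 lymphoblastoid cells; 2500 cells/well; 16 hr compound exposure, 37 C; MultiTox-Fluor reagent 60 min RT; live-cell fluorescence Ex/Em=405/510; qHTS concentration-response, Hill-equation AC50; tetraoctylammonium bromide positive control.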

[9] = biological target: Guanine nucleotide-binding protein G(i) subunit alpha-1 (Homo sapiens) (UniProt P63096); assay: qHTS Assay for Inhibitors of RGS12 GoLoco Motif Activity (Green Fluorophore) (AID 879);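 further: negative values mean loss of peptide binding seen as reduced polarization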
Method in brief: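 A drop in FITC polarization marked displacement of the FITC-tagged RGS12 GoLoco peptide (10 nM) from Gαi1 (50 nM). Compounds were incubated 10 min at room temperature in Tris pH 7.5 buffer containing 150 mM NaCl, 0.1 mM GDP and 0.05% NP40; unlabeled peptide titration served as control.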

[10] = qHTS Assay for Identification of Small Molecule Agonists for Thrombopoietin (TPO) Signaling Pathway (AID 917)
Method in brief: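 Human TPO receptor–transfected Ba/F3 cells (murine, IL-3-dependent) in IL-3-deficient medium; compounds plus TPO at EC50, 26 pM final; 24 hrs, 37 C; GpIIb-luciferase luminescence after 10 min RT detection.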

[11] = biological target: Muscarinic acetylcholine receptor M1 (Rattus norvegicus) (UniProt P08482); assay: qHTS Assay for Antagonists of Acetylcholine Muscarinic M1 Receptor: Measurement of IP-One Response (AID 944); further: nearly all actives have a fitted effect of over 75% in size
Method in brief: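 Read-out: HTRF competition between d2-IP1 and Eu-cryptate anti-IP1 antibody, emission 620 and 665 nm. Stimulus was carbachol, EC80 (200 nM), for 30 min in M1-CHO cells (rat receptor), after 10 min compound pre-treatment.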

[12] = biological target: Pyruvate kinase (Leishmania mexicana) (UniProt Q27686); assay: qHTS Validation Assay for Inhibitors of Leishmania Mexicana Pyruvate Kinase (AID 945)
Method in brief: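 The enzyme is a highly purified E451W mutant of LmPYK used at 0.2 nM. It converts 0.5 mM PEP and 0.1 mM ADP over 1 h at room temperature; product ATP is quantified by luciferase luminescence relative to DMSO controls.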

[13] = biological target: Pyruvate kinase PKM (Homo sapiens) (UniProt P14618); assay: qHTS Assay for Activators of Human Muscle Pyruvate Kinase (AID 954; active means well fitted curve in the direction sought with a large enough effect, not every such curve was filed as active)
Method in brief: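 Compound pinned into substrate mix (0.5 mM PEP, 0.1 mM ADP), then 0.1 nM PKM2 added; 1 h, RT. Stop/detection luciferase reagent added, luminescence read. Normalized to no-inhibition and no-enzyme or reference-inhibitor controls.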

Measured: outcome

Chain of Guanine nucleotide-binding protein G(i) subunit alpha-1 (Homo sapiens) (P63096 whole entry, looked up): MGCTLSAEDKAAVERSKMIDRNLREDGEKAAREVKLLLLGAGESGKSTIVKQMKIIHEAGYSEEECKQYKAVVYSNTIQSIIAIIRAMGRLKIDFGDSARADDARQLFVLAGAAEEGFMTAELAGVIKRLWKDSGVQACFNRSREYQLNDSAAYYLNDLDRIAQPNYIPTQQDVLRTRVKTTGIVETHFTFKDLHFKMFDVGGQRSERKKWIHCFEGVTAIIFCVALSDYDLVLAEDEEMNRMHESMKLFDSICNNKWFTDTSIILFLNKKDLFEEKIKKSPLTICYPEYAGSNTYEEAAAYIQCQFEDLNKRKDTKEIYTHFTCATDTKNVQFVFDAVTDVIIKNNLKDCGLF
Chain of Pyruvate kinase (Leishmania mexicana) (Q27686 2-499 E452W): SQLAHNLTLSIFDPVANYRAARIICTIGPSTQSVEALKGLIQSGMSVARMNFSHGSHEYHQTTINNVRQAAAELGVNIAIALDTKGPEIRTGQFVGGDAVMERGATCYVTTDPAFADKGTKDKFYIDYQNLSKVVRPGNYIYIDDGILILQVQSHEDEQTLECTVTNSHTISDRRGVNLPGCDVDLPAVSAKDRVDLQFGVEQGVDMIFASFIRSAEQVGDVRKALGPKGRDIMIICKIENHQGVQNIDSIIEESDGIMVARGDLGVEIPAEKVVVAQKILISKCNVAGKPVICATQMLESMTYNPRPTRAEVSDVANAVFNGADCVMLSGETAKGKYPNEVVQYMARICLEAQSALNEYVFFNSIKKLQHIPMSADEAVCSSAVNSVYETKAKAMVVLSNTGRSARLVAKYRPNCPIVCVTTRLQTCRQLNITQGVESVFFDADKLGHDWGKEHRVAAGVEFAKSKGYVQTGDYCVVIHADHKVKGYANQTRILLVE
Chain of Pyruvate kinase PKM (Homo sapiens) (P14618 whole entry, looked up): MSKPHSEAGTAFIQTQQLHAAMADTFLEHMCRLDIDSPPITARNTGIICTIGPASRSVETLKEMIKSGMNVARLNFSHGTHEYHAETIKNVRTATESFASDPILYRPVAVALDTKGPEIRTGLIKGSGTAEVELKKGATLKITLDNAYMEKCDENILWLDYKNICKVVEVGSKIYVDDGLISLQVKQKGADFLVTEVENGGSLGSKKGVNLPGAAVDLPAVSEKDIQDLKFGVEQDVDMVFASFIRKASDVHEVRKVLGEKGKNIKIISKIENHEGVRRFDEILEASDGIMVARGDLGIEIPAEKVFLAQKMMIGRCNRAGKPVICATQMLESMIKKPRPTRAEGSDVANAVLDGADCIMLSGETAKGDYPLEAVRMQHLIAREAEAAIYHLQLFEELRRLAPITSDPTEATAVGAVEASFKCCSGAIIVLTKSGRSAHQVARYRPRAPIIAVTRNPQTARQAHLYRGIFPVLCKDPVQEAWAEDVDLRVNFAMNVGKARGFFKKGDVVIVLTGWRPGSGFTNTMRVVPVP
Chain of Muscarinic acetylcholine receptor M1 (Rattus norvegicus) (P08482 whole entry, looked up): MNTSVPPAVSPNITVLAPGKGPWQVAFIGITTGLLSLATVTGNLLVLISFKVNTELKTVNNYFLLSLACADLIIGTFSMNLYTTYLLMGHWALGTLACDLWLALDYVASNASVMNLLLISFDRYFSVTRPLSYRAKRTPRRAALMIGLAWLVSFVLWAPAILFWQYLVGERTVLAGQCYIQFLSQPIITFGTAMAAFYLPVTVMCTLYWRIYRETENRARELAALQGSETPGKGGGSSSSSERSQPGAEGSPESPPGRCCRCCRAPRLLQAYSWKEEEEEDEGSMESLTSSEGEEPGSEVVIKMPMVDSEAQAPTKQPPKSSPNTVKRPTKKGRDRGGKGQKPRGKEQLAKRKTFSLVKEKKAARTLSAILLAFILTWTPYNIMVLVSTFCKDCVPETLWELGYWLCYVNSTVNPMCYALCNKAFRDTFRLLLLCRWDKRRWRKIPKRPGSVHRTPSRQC

Cc1cc(O)c2c(c1)C(=O)c1cccc(O)c1C2=O
not listed: [9] | [10] | [11] | [12] | [13]
inactive: all other assays above

COc1ccc2c(c1OC)C(=O)OC2[C@H]1c2c(cc3c(c2OC)OCO3)CCN1C (stereo partly specified)
inactive: [9] | [10] | [11] | [12]

CN(C)CC[C@H](c1ccc(Cl)cc1)c1ccccn1
inactive: [9] | [10] | [12] | [13]

From PubChem BioAssay (NCATS)
